Source: PubChem BioAssay (NCATS)
Records with an inconclusive call do not appear. The source made the active and inactive calls. Calls follow the shape of the dose curve; as a rule, active = well fitted activation curve with a large enough effect; inconclusive = small, poorly fitted or top-dose-only effect, or effect the other way; inactive = flat fitted curve, though single readings scatter.

Assay: qHTS Assay for Identification of Small Molecule Agonists for Thrombopoietin (TPO) Signaling Pathway (AID 917)
Conditions: TPO signaling pathway reporter cells, agonist qHTS; series mostly up to 38.5 µM
Description: NIH Molecular Libraries Screening Centers Network [MLSCN]
NIH Chemical Genomics Center [NCGC]
The thrombopoietin (TPO) signaling pathway was assayed in murine Ba/F3 cells stably transfected with the human TPO receptor and a luciferase reporter gene controlled by the Glycoprotein IIb promoter (provided by Axxam). BaF3 cells are an IL-3-dependent pro B cell line that upon TPO stimulation, undergo cell division and induce the megakaryocyte marker, Glycoprotein IIb. The assay was screened at the EC50 of TPO (26 pM) to identify activators of the pathway.
NCGC Assay Protocol Summary:
Cells were maintained at 37 C and 5% CO2in RPMI with 10% fetal bovine serum, 0.5 ng/mL murine IL-3, 100U/ml penicillin and 100 ug/ml streptomycin. Prior to plating, cells were incubated overnight in medium without IL-3. Cells were plated at 250 cells/5uL/well into white solid 1536-well plates, 23 nL of compounds were delivered by a pin tool, and 1 uL of TPO (26 pM final concentration in IL-3 deficient medium) was added. Following 24 hrs of incubation at 37 C and 5% CO2, 4 uL of Steadylite detector mix (PerkinElmer) was added, the plates incubated at room temperature for 10 min and luminescence was measured for 10 s and 2X binning by a ViewLux detector (Perkin Elmer).

SMILES | outcome
C[C@@H]1O[C@@H](O[C@H]2C[C@@H](O)[C@]3(CO)[C@@H]4[C@@H](O)C[C@]5(C)[C@H](C6=CC(=O)OC6)CC[C@@]5(O)[C@H]4CC[C@@]3(O)C2)[C@H](O)[C@H](O)[C@@H]1O | inactive
CC(C)n1cc2c3c(cccc31)[C@@H]1C[C@H](C(=O)O[C@@H](C)[C@H](C)O)CN(C)[C@H]1C2 | inactive
CCCC[N+]1(C)[C@@H]2CC(OC(=O)[C@@H](CO)c3ccccc3)C[C@H]1[C@H]1O[C@H]12 (some centres undefined) | inactive
O[C@@H]1CCCC[C@H]1N1CCC(c2ccccc2)CC1 | inactive
CCN1C[C@]2(C)CC[C@@H](O)[C@]34[C@@H]5CC6[C@@H](OC)C[C@@](O)([C@H]5[C@@H]6O)[C@@H](C[C@@H]23)[C@H]14 | inactive
CN1[C@@H]2CC[C@H]1CC(O[C@@H](c1ccccc1)c1ccccc1N)C2 (some centres undefined) | inactive
C[C@@H](Cc1ccc2c(c1)OC(C(=O)O)(C(=O)O)O2)NC[C@H](O)c1cccc(Cl)c1 | inactive
C=CCN1CC[C@@]23CCCC[C@@H]2[C@@H]1Cc1ccc(O)cc13 | inactive
CCN(CC)C(=O)N[C@H]1C[C@H]2c3cccc4[nH]cc(c34)C[C@@H]2N(C)C1 | inactive
C[N+]1(C)CCO[C@@](O)(c2ccc(-c3ccc([C@]4(O)C[N+](C)(C)CCO4)cc3)cc2)C1 | inactive
C[C@H](N[C@@H](C)CCc1ccccc1)[C@H](O)c1ccc(O)cc1 | inactive
C[C@H](N)c1cccc(Cl)c1Cl | inactive
C=CCN1CC[C@]23c4c5ccc(O)c4O[C@@H]2C(=O)CC[C@@]3(O)[C@H]1C5 | inactive
CC(C)(C)NC[C@H](O)c1ccccc1Cl | inactive
C=CCN1C[C@@H](C)N([C@H](c2ccc(C(=O)N(CC)CC)cc2)c2cccc(OC)c2)C[C@H]1C | inactive
CCCN1CCC[C@H](c2cccc(C#N)c2)C1 | inactive
CC[C@H](CO)NC(=O)[C@@H]1C=C2c3cccc4c3c(cn4C)C[C@@H]2N(C)C1 | inactive
C[C@@H]1O[C@@H](O[C@H]2C[C@@H](O)[C@]3(CO)[C@@H]4[C@@H](O)C[C@]5(C)[C@H]([C@@H]6COC(=O)C6)CC[C@@]5(O)[C@H]4CC[C@@]3(O)C2)[C@H](O)[C@H](O)[C@@H]1O | inactive
CC[C@H](CO)NC(=O)[C@@H]1C=C2c3cccc4[nH]cc(c34)C[C@@H]2N(C)C1 | inactive
